Measurements taken from PubChem BioAssay AID720597 (Broad Institute, 2013).
Results with a measured potency or affinity are listed apart.

target: NAD-dependent protein deacylase sirtuin-5, mitochondrial (Homo sapiens) (UniProt Q9NXA8); test: SIRT5 deacylase inhibitors, dose response, biochemical, fluorescence imaging, cherry-pick, set 6 (AID 720597); conditions: Purified SirT5, succinyl-peptide-AMC/trypsin fluorescence; series mostly up to 15 µM; activity change, negative = inhibition: at the top concentration;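 note: lower AMC signal can also come from blocking the trypsin step; 0% = median of neutral control wells and -100% = median of positive control wells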
Sequence (Q9NXA8 whole entry, looked up): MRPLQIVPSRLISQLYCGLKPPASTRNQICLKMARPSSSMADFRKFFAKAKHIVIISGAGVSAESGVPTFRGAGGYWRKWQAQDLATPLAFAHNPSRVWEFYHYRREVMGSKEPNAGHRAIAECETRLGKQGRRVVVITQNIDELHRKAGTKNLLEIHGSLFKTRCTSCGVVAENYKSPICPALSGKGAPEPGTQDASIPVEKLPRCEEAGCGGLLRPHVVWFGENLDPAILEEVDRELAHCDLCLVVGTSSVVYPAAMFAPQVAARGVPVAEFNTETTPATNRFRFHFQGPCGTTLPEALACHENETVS

Activity change, negative = inhibition, inactive:
C[C@@H]1CN([C@H](C)CO)C(=O)c2cc(NS(=O)(=O)c3ccccc3)ccc2O[C@@H](C)CCCCO[C@H]1CN(C)Cc1ccc(C(F)(F)F)cc1 7.22%
C[C@@H]1CN([C@@H](C)CO)C(=O)c2cccc(NC(=O)c3ccc(-c4nccs4)cc3)c2O[C@@H]1CN(C)Cc1ccc(C(F)(F)F)cc1 -0.017% [at 7.5 µM]
CCCC#Cc1ccc([C@@H]2[C@H]3CN(S(=O)(=O)Cc4ccccc4)CCCCN3[C@H]2CO)cc1 25.8%
O=C(NCC[C@H]1CC[C@@H](NC(=O)Nc2cc(F)ccc2F)[C@H](CO)O1)Nc1ccc(F)cc1 -8.82%
COCC(=O)N(C)C[C@H]1[C@H](c2ccccc2)[C@@H](CO)N1C(=O)Cc1ccncc1 42.7%
COc1cccc(S(=O)(=O)N(C)C[C@@H]2Oc3cc(C4=CCCCC4)ccc3S(=O)(=O)N([C@H](C)CO)C[C@@H]2C)c1 18.7%
O=S(=O)(c1ccccc1)N1CCCCN2[C@H](C1)[C@H](c1ccc(C#CC3CCCC3)cc1)[C@@H]2CO -17.2%
C[C@@H]1CN([C@H](C)CO)S(=O)(=O)c2ccc(C#C[C@@H](C)O)cc2O[C@@H]1CN(C)Cc1ccc(-c2ccccc2)cc1 11.5%
COCC(=O)N1[C@H](CO)[C@@H](c2ccccc2)C12CN(Cc1cc(F)ccc1F)C2 -1.31%
C[C@@H]1CN([C@@H](C)CO)C(=O)c2cccc(NS(=O)(=O)c3ccc(F)cc3)c2O[C@H]1CN(C)C(=O)Nc1ccccc1 -19.6%
O=C(Nc1cc(F)ccc1F)N1CC(=O)N2[C@@H](CO)[C@@H](c3ccc(C#CC4CCCCC4)cc3)[C@@H]2C1 -15.7%
CN(C)C(=O)c1cccc(-c2ccc([C@H]3[C@H]4CN(S(C)(=O)=O)CCCCN4[C@H]3CO)cc2)c1 -11.1%
O=C(C[C@@H]1CC[C@@H](NS(=O)(=O)c2ccc(F)cc2)[C@@H](CO)O1)N1CCC(Cc2ccccc2)CC1 -27.4%
C[C@@H]1CN([C@@H](C)CO)S(=O)(=O)c2ccc(C#CC(C)(C)O)cc2O[C@@H]1CN(C)Cc1ccc(-c2ccccc2)cc1 -5.45%
C[C@@H]1CN([C@H](C)CO)S(=O)(=O)c2ccc(C#C[C@@H](C)O)cc2O[C@H]1CN(C)Cc1ccc(-c2ccccc2)cc1 -7.21%
COc1cccc(NC(=O)N(C)C[C@H]2Oc3ncc(C4=CCCCC4)cc3C(=O)N([C@H](C)CO)C[C@@H]2C)c1 14.6%
CN1c2ccc(-c3ccccc3)cc2[C@H]2[C@H](CCN2C(=O)Cc2ccccn2)[C@H]1CO -17.4%
Cc1ccc(-c2ccc([C@@H]3[C@@H](CO)N4CCCCN(S(=O)(=O)c5cccc(C)c5)C[C@H]34)cc2)cc1 7.83%
COc1ccc(NC(=O)Nc2ccc3c(c2)C(=O)N([C@H](C)CO)C[C@H](C)[C@@H](CN(C)Cc2ccc(C(F)(F)F)cc2)O3)cc1 -6.42%
O=C(c1ccc(F)cc1)N1CC(=O)N2[C@H](C1)[C@H](c1ccc(C#CCC3CCCC3)cc1)[C@@H]2CO -22.1%
COc1cccc(-c2ccc3c(c2)[C@H]2[C@H](CCN2C(=O)c2ccccc2F)[C@H](CO)N3C)c1 -15.6%
C[C@@H]1CN([C@@H](C)CO)C(=O)c2cc(NS(=O)(=O)c3ccccc3)ccc2O[C@@H](C)CCCCO[C@H]1CN(C)S(=O)(=O)c1ccc(Cl)cc1 -18.9%
O=C(C[C@@H]1C[C@H]2c3cc(NC(=O)c4ccc5c(c4)OCO5)ccc3O[C@H]2[C@H](CO)O1)NCc1ccc(Oc2ccccc2)cc1 -12.9%
CCS(=O)(=O)N1CC2(CN(Cc3cccc(Cl)c3)[C@H](CO)c3c2c2ccc(OC)cc2n3C)C1 11.6%
C[C@@H]1CN([C@H](C)CO)S(=O)(=O)c2ccc(C#CC3CC3)cc2O[C@H]1CN(C)Cc1ccccc1F 3.77%
C[C@H](CO)N1C[C@H](C)[C@H](CN(C)Cc2ccc(C(F)(F)F)cc2)Oc2ccc(NS(C)(=O)=O)cc2C1=O 17%
C[C@H](CO)N1C[C@H](C)[C@H](CN(C)Cc2ccc(-c3ccccc3)cc2)Oc2ccc(NC(=O)CCCCCC(=O)Nc3ccccc3N)cc2C1=O 28.7%
O=C(C[C@@H]1CC[C@@H]2[C@H](COC[C@@H](O)CN2Cc2ccc3c(c2)OCO3)O1)N1CCOCC1 -7.73%
C[C@@H]1CCCCO[C@H](CN(C)Cc2ccc(C(F)(F)F)cc2)[C@H](C)CN([C@H](C)CO)C(=O)c2cc(NC(=O)c3ccncc3)ccc2O1 -22.7%
C[C@@H]1CN([C@@H](C)CO)C(=O)Cc2cc(NC(=O)Nc3ccc(F)cc3)ccc2O[C@@H]1CN(C)C 12.7%
O=C(C[C@@H]1CC[C@H](NS(=O)(=O)c2ccc(F)cc2)[C@H](CO)O1)N1CCN(c2ccccc2)CC1 -10.8%
COc1cccc(C(=O)Nc2ccc3c(c2)C(=O)N(C)C[C@H](OC)[C@@H](C)CN(CCc2ccccc2)[C@@H](C)CO3)c1 -22.3%
C[C@@H]1CN([C@H](C)CO)C(=O)c2cc(NS(=O)(=O)c3ccc(Cl)cc3)ccc2O[C@@H](C)CCCCO[C@@H]1CN(C)Cc1ccc2c(c1)OCO2 -15.4%
Cc1ccc(S(=O)(=O)Nc2ccc3c(c2)C(=O)N([C@@H](C)CO)C[C@@H](C)[C@H](CN(C)Cc2ccc(C(F)(F)F)cc2)OCCCC[C@@H](C)O3)cc1 6.34%
Cc1ccc(S(=O)(=O)N[C@H]2CC[C@@H](CCn3cc(C(C)C)nn3)O[C@H]2CO)cc1 -10.1%
C[C@@H]1CN([C@@H](C)CO)C(=O)c2cccc(NC(=O)CCCCCC(=O)Nc3ccccc3N)c2O[C@H]1CN(C)Cc1ccc(-c2ccccc2)cc1 -19.2%
COc1ccccc1-c1ccc2c(c1)O[C@@H](CN(C)S(=O)(=O)c1ccccc1)[C@H](C)CN([C@@H](C)CO)S2(=O)=O -12%
Cc1noc(C)c1S(=O)(=O)N(C)C[C@@H]1OCCCC[C@@H](C)Oc2ccc(NC(=O)Nc3cccc4ccccc34)cc2C(=O)N([C@H](C)CO)C[C@@H]1C -28%
COc1ccc(S(=O)(=O)N(C)C[C@H]2OCCCC[C@H](C)Oc3ccc(NS(=O)(=O)c4ccc(Cl)cc4)cc3C(=O)N([C@H](C)CO)C[C@H]2C)cc1 -2.51%
COc1ccc(S(=O)(=O)Nc2ccc3c(c2)C(=O)N([C@H](C)CO)C[C@H](C)[C@@H](CN(C)Cc2ccc(C(F)(F)F)cc2)OCCCC[C@@H](C)O3)cc1 -4.74%
